This note sets out measurements from publication PMC11006913.

Changes are numbered by the printed parent chain.

Common to all, as to experiment: PBM; 200 nM protein, PBS
What all share (settings): dsDNA, one strand shown

Test [1] concerns the target NKX2-5 (Homo sapiens, UniProt P52952 125-210, R139K).
Test [2] addresses HOXB4 (Homo sapiens, UniProt P17483 148-234).
The target of test [3] is HOXB4 (Homo sapiens, UniProt P17483 148-234, V174I).
The target of a further test is HOXB9 (Homo sapiens, UniProt P17482 171-250, R186Q).
Test [4] has as its target NKX2-5 (Homo sapiens, UniProt P52952 125-210).
In test [5] the target is T1, NKX2-4 (Homo sapiens, UniProt Q9H2Z4 175-261, P217L).
T1 sequence: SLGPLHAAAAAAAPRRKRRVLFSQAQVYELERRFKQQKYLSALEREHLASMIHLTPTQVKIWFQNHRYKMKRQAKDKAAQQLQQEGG

Test [6] concerns the target T2, NKX2-4 (Homo sapiens, UniProt Q9H2Z4 175-261, T231S).
T2 sequence: T1 sequence with L43P, T57S

Test [7] deals with T3, NKX2-4 (Homo sapiens, UniProt Q9H2Z4 175-261).
T3 sequence: T1 sequence with L43P

Test [8] addresses T4, NKX2-6 (Homo sapiens, UniProt A6NCS4 118-204, R150C).
T4 sequence: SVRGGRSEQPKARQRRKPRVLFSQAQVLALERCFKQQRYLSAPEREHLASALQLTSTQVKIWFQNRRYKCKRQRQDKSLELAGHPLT

Test [9] deals with T5, NKX2-6 (Homo sapiens, UniProt A6NCS4 118-204).
T5 sequence: T4 sequence with C33R

Test [10] has as its target T6, NKX2-4 (Homo sapiens, UniProt Q9H2Z4 175-261, R246Q).
T6 sequence: T1 sequence with L43P, R72Q

Test [11] concerns the target T7, NKX2-6 (Homo sapiens, UniProt A6NCS4 118-204, F151L).
T7 sequence: T4 sequence with C33R, F34L

Test [12] concerns the target NKX3-2 (Homo sapiens, UniProt P78367 192-278, P234S).
Test [13] addresses NKX3-2 (Homo sapiens, UniProt P78367 192-278).
Test [14] concerns the target T8, VENTX (Homo sapiens, UniProt O95231 78-163, R121Q).
T8 sequence: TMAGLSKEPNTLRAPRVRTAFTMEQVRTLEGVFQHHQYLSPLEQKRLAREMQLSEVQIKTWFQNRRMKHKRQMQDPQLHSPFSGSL

Test [15] has as its target T9, VENTX (Homo sapiens, UniProt O95231 78-163).
T9 sequence: T8 sequence with Q44R

Test [16] concerns the target T10, VENTX (Homo sapiens, UniProt O95231 78-163, Y115F).
T10 sequence: T8 sequence with Y38F, Q44R

NKX2-5 (Homo sapiens, UniProt P52952 125-210, R139K), sequence (P52952 125-210 R139K): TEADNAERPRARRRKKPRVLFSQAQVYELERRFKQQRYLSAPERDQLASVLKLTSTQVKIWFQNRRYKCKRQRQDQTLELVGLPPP
NKX2-5 (Homo sapiens, UniProt P52952 125-210), sequence (P52952 125-210): as the sequence (P52952 125-210 R139K) above, with K15R counted along it
HOXB4 (Homo sapiens, UniProt P17483 148-234, V174I), sequence (P17483 148-234 V174I): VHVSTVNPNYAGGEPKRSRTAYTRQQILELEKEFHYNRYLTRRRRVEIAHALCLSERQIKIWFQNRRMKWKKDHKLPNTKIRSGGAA
HOXB4 (Homo sapiens, UniProt P17483 148-234), sequence (P17483 148-234): as the sequence (P17483 148-234 V174I) above, with I27V counted along it
NKX3-2 (Homo sapiens, UniProt P78367 192-278, P234S), sequence (P78367 192-278 P234S): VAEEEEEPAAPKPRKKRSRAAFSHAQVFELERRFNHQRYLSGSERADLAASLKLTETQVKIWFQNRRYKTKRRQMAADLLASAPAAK
HOXB9, sequence (P17482 171-250 R186Q): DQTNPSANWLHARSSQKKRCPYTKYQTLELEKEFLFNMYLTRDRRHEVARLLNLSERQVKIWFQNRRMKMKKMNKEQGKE
NKX3-2 (Homo sapiens, UniProt P78367 192-278), sequence (P78367 192-278): as the sequence (P78367 192-278 P234S) above, with S43P counted along it

Consider CGCCCGAG, for which the binding signal in the test with NKX2-5 [1] was 8.73 upbm affinity estimate (log intensity, higher = more binding, comparable within an allelic series); with HOXB4 [2], 7.76 upbm affinity estimate (log intensity, higher = more binding, comparable within an allelic series); with HOXB4 [3], 7.79 upbm affinity estimate (log intensity, higher = more binding, comparable within an allelic series); in the test with HOXB9 it was 8.29 upbm affinity estimate (log intensity, higher = more binding, comparable within an allelic series); in the test with NKX2-5 [4], 8.76 upbm affinity estimate (log intensity, higher = more binding, comparable within an allelic series).

ACACTTAT: the binding signal in the test with NKX2-5 [1] was 12.7 upbm affinity estimate (log intensity, higher = more binding, comparable within an allelic series); with NKX2-4 [5], 12.6 upbm affinity estimate (log intensity, higher = more binding, comparable within an allelic series); in the test with NKX2-4 [6] it was 12.9 upbm affinity estimate (log intensity, higher = more binding, comparable within an allelic series); with NKX2-4 [7], 12.4 upbm affinity estimate (log intensity, higher = more binding, comparable within an allelic series); with NKX2-6 [8], 11.9 upbm affinity estimate (log intensity, higher = more binding, comparable within an allelic series); with NKX2-6 [9], 13.6 upbm affinity estimate (log intensity, higher = more binding, comparable within an allelic series). The binding signal is 13.1 upbm affinity estimate (log intensity, higher = more binding, comparable within an allelic series) in the test with NKX2-4 [10]; 11.1 upbm affinity estimate (log intensity, higher = more binding, comparable within an allelic series) with NKX2-6 [11]; 12.5 upbm affinity estimate (log intensity, higher = more binding, comparable within an allelic series) in the test with NKX3-2 [12]; 12.6 upbm affinity estimate (log intensity, higher = more binding, comparable within an allelic series) with NKX2-5 [4].

For the sequence CACGCGTG, the binding signal with NKX2-5 [1] was 8.8 upbm affinity estimate (log intensity, higher = more binding, comparable within an allelic series); with HOXB4 [2] it was 7.77 upbm affinity estimate (log intensity, higher = more binding, comparable within an allelic series); in the test with HOXB4 [3], 7.9 upbm affinity estimate (log intensity, higher = more binding, comparable within an allelic series); with NKX2-5 [4], 8.74 upbm affinity estimate (log intensity, higher = more binding, comparable within an allelic series).

As for CCGCGTCG, the binding signal with NKX2-5 [1] was 9.03 upbm affinity estimate (log intensity, higher = more binding, comparable within an allelic series); in the test with HOXB4 [2] it was 7.75 upbm affinity estimate (log intensity, higher = more binding, comparable within an allelic series); with HOXB4 [3], 7.36 upbm affinity estimate (log intensity, higher = more binding, comparable within an allelic series); with NKX2-5 [4] it was 8.95 upbm affinity estimate (log intensity, higher = more binding, comparable within an allelic series).

With CCCGGCGG, the binding signal in the test with NKX2-5 [1] was 8.56 upbm affinity estimate (log intensity, higher = more binding, comparable within an allelic series); with HOXB4 [2], 7.64 upbm affinity estimate (log intensity, higher = more binding, comparable within an allelic series); in the test with HOXB4 [3], 7.61 upbm affinity estimate (log intensity, higher = more binding, comparable within an allelic series); in the test with NKX2-5 [4] it was 8.58 upbm affinity estimate (log intensity, higher = more binding, comparable within an allelic series).

ACCCGGGC: the binding signal with NKX2-5 [1] is 8.96 upbm affinity estimate (log intensity, higher = more binding, comparable within an allelic series); with NKX2-5 [4], 8.92 upbm affinity estimate (log intensity, higher = more binding, comparable within an allelic series).

As to ATAAGTGG, the binding signal in the test with NKX2-5 [1] is 13.2 upbm affinity estimate (log intensity, higher = more binding, comparable within an allelic series); with NKX2-4 [5] it was 12.8 upbm affinity estimate (log intensity, higher = more binding, comparable within an allelic series); with NKX2-4 [6], 13.2 upbm affinity estimate (log intensity, higher = more binding, comparable within an allelic series); in the test with NKX2-4 [7] it was 12.7 upbm affinity estimate (log intensity, higher = more binding, comparable within an allelic series); with NKX2-6 [8], 12.4 upbm affinity estimate (log intensity, higher = more binding, comparable within an allelic series); in the test with NKX2-6 [9], 13.9 upbm affinity estimate (log intensity, higher = more binding, comparable within an allelic series). Besides, the binding signal in the test with NKX2-4 [10] was 13.3 upbm affinity estimate (log intensity, higher = more binding, comparable within an allelic series); in the test with NKX2-6 [11] it was 11.4 upbm affinity estimate (log intensity, higher = more binding, comparable within an allelic series); in the test with NKX3-2 [12], 13.1 upbm affinity estimate (log intensity, higher = more binding, comparable within an allelic series); in the test with NKX2-5 [4], 13.1 upbm affinity estimate (log intensity, higher = more binding, comparable within an allelic series); with NKX3-2 [13], 13.1 upbm affinity estimate (log intensity, higher = more binding, comparable within an allelic series).

With CTACTTAA, the binding signal is 12.4 upbm affinity estimate (log intensity, higher = more binding, comparable within an allelic series) in the test with NKX2-5 [1]; 12.5 upbm affinity estimate (log intensity, higher = more binding, comparable within an allelic series) with NKX2-4 [5]; 12.9 upbm affinity estimate (log intensity, higher = more binding, comparable within an allelic series) in the test with NKX2-4 [6]; 12.4 upbm affinity estimate (log intensity, higher = more binding, comparable within an allelic series) with NKX2-4 [7]; 11.5 upbm affinity estimate (log intensity, higher = more binding, comparable within an allelic series) in the test with NKX2-6 [8]; 13.6 upbm affinity estimate (log intensity, higher = more binding, comparable within an allelic series) with NKX2-6 [9]. Moreover, the binding signal with NKX2-4 [10] was 13 upbm affinity estimate (log intensity, higher = more binding, comparable within an allelic series); with NKX2-6 [11], 10.6 upbm affinity estimate (log intensity, higher = more binding, comparable within an allelic series); in the test with NKX2-5 [4], 12.3 upbm affinity estimate (log intensity, higher = more binding, comparable within an allelic series).

As to CGGGCTCC, the binding signal was 8.64 upbm affinity estimate (log intensity, higher = more binding, comparable within an allelic series) with NKX2-5 [1]; 6.66 upbm affinity estimate (log intensity, higher = more binding, comparable within an allelic series) with HOXB4 [2]; 7.54 upbm affinity estimate (log intensity, higher = more binding, comparable within an allelic series) with VENTX [14]; 6.97 upbm affinity estimate (log intensity, higher = more binding, comparable within an allelic series) with VENTX [15]; 7.32 upbm affinity estimate (log intensity, higher = more binding, comparable within an allelic series) in the test with VENTX [16]; 6.92 upbm affinity estimate (log intensity, higher = more binding, comparable within an allelic series) with HOXB4 [3]. Besides, the binding signal with NKX2-6 [9] was 9.11 upbm affinity estimate (log intensity, higher = more binding, comparable within an allelic series); in the test with HOXB9 it was 7.82 upbm affinity estimate (log intensity, higher = more binding, comparable within an allelic series); with NKX2-6 [11] it was 9.07 upbm affinity estimate (log intensity, higher = more binding, comparable within an allelic series); with NKX2-5 [4], 8.58 upbm affinity estimate (log intensity, higher = more binding, comparable within an allelic series).

Consider ACGGCTGG, for which the binding signal with NKX2-5 [1] is 8.82 upbm affinity estimate (log intensity, higher = more binding, comparable within an allelic series); with HOXB4 [2], 7.57 upbm affinity estimate (log intensity, higher = more binding, comparable within an allelic series); with HOXB4 [3] it was 7.93 upbm affinity estimate (log intensity, higher = more binding, comparable within an allelic series); with NKX2-5 [4], 8.82 upbm affinity estimate (log intensity, higher = more binding, comparable within an allelic series).

Turning to ACGGCGGC, the binding signal with NKX2-5 [1] was 9 upbm affinity estimate (log intensity, higher = more binding, comparable within an allelic series); with HOXB4 [2] it was 7.36 upbm affinity estimate (log intensity, higher = more binding, comparable within an allelic series); with HOXB4 [3], 7.56 upbm affinity estimate (log intensity, higher = more binding, comparable within an allelic series); with NKX2-5 [4], 8.98 upbm affinity estimate (log intensity, higher = more binding, comparable within an allelic series).
